Experimental findings from the supplement of paper PMC10646978 are described below.

± gives the standard deviation.

For one experiment, the system named is RAW-Dual (murine macrophage reporter line). The experiment can be described thus: NF-kB reporter (SEAP) activity fold change vs agonist alone; higher = enhanced NF-kB activity. The following applies: modulator concentration 10 µM; agonist: CpG ODN 1826 0.5 ug/mL. In short, it runs like this: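 Compound reached 10 μM final in each well by pin transfer, onto RAW-Dual murine macrophage reporter cells seeded at 50 000 per well in 384-well plates. After 1 hour at 37 °C, the cells were stimulated overnight with a PRR agonist. SEAP in the supernatant was read with QUANTI-Blue at 620 nm absorbance for NF-κB, and Lucia luciferase was read with QUANTI-Luc luminescence for IRF. Each signal was turned into fold change against the mean agonist-only control on the same plate, and two replicate plates were averaged with propagated errors.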
On to `CC(=O)N1CC(C(=O)Nc2ccc(Br)c(C)c2)C1`, for which the NF-kB reporter is 1.05 ± 0.071.

Turning to `CCOc1cc([C@@H](CS(C)(=O)=O)N2C(=O)c3cccc(NC(C)=O)c3C2=O)ccc1OC`, the NF-kB reporter turned out to be 2.72 ± 0.66.

Take `Cc1cn2nc(C(=O)Nc3ccccc3N3CCN(C)CC3)cc2c(=O)[nH]1`: the NF-kB reporter amounted to 0.685 ± 0.035.

In the case of `O=c1ncnc2[nH][nH]cc1-2`, the NF-kB reporter was found to be 0.832 ± 0.071.

As to `COC(=O)C1=CN(CC2CCCO2)C=C(C(=O)OC)C1c1ccsc1` (configuration not stated), the NF-kB reporter came to 0.898 ± 0.087.

For `CCOc1ccccc1OCCCCOc1cccc(C)c1C`, the NF-kB reporter stood at 0.984 ± 0.1.

On to `Cc1cccc(-c2cc3nc(C)c(Cl)c(O)n3n2)c1`, for which the NF-kB reporter was determined as 1.04 ± 0.058.

As to `O=C(NNC(=O)c1sc2cc(F)ccc2c1Cl)Nc1ccc(Cl)cc1`, the NF-kB reporter was 1.02 ± 0.081.

With `Cc1cn([C@H]2C=C[C@@H](CO)O2)c(=O)[nH]c1=O` [Prestw-1279], the NF-kB reporter was found to be 1.13 ± 0.11.

Consider `CCCCC1(C)OC(=O)C(=Cc2ccc(OC)c([N+](=O)[O-])c2)C(=O)O1` (configuration not stated), for which the NF-kB reporter is 0.994 ± 0.17.

On to `CC1(C)CCCC2(C)C1CCC1(C)OC(=O)CC12` (configuration not stated), for which the NF-kB reporter amounted to 0.532 ± 0.077.

With `Cn1cc(CC(=O)NC2CCN(c3cc(C(F)(F)F)ncn3)CC2)c2ccccc21`, the NF-kB reporter amounted to 1.45 ± 0.082.

Consider `COCCN1C(=O)CN(C2CCN(Cc3cc(OC)cc(OC)c3)CC2)C1=O`, for which the NF-kB reporter came to 0.918 ± 0.047.

For `CC(C)Cn1cc(Cl)c(=O)n(CC(C)C)c1=O`, the NF-kB reporter stood at 1.12 ± 0.068.

Consider `Br.CCCc1cc(-c2nc(-c3ccc(C)cc3)cs2)ccn1`, for which the NF-kB reporter turned out to be 1.09 ± 0.18.

`CCCCCn1c(=O)[nH]c2cc(C(=O)N3CCN(C(=O)OCC)CC3)ccc2c1=O`: the NF-kB reporter is 1.12 ± 0.065.

`COc1ccc(NC(=O)Cc2cn(Cc3ccccc3)c3ccccc23)cc1OC`: the NF-kB reporter is 0.629 ± 0.035.

For the compound `O=C(NN=Cc1sc2ccccc2c1Cl)c1ccncc1`, the NF-kB reporter was 0.918 ± 0.08.

Turning to `CS(=O)(=O)N(CC(=O)NCC1CCCO1)c1ccc(Cl)c(C(F)(F)F)c1` (configuration not stated), the NF-kB reporter was 0.751 ± 0.071.

For the compound `COC(=O)C1C(c2ccccc2)C(C(=O)Oc2ccc(C(C)=O)cc2)C1c1ccccc1` (configuration not stated), the NF-kB reporter is 0.895 ± 0.069.

As for `CCN(CC)Cc1ccc(Nc2ccnc3cc(Cl)ccc23)cc1O.Cl.Cl`, the NF-kB reporter is 0.998 ± 0.1.

`CS(=O)(=O)N1CC(C(=O)N2CCN(c3cccc(Cl)c3Cl)CC2)C1`: the NF-kB reporter worked out at 1.16 ± 0.065.

Still in this experiment, the particulars now being: modulator concentration 10 µM; agonist: LPS 0.1 ug/mL.
Regarding `CC1ON(c2ccc(Cl)c(Cl)c2)C(=O)NC1=O` (configuration not stated), the NF-kB reporter came out at 0.886 ± 0.065.

As for `Oc1ccc2ccccc2c1SSc1c(O)ccc2ccccc12`, the NF-kB reporter is 0.993 ± 0.14.

`COc1ccc2cc1Oc1ccc(cc1)C[C@H]1c3c(cc4c(c3Oc3cc5c(cc3OC)CCN(C)[C@@H]5C2)OCO4)CCN1C`: the NF-kB reporter was determined as 1.09 ± 0.091.

On to `CCOc1ccc(OCCCCOc2cccc(C)c2)cc1`, for which the NF-kB reporter was determined as 1.11 ± 0.074.

With `Cc1cccc(C)c1N(CC(=O)Nc1ccc(-c2ncon2)cc1)C(=O)C1CCS(=O)(=O)CC1`, the NF-kB reporter came to 0.939 ± 0.075.

Consider `c1ccc(-n2nnnc2Sc2ncnc3sc4c(c23)CCCC4)cc1`, for which the NF-kB reporter was found to be 0.481 ± 0.088.

For the compound `O=S(=O)(Cc1ccccc1)Nc1ccccn1`, the NF-kB reporter was found to be 1.03 ± 0.084.

`COc1c(C)c2c(c(O)c1C/C=C(\C)CCC(=O)O)C(=O)OC2`: the NF-kB reporter is 0.146 ± 0.007.

As for `O=C(CCCN1CCN(c2ccccn2)CC1)c1ccc(F)cc1`, the NF-kB reporter was found to be 1.05 ± 0.1.

With `Cc1cc(OC2CCN(C(=O)c3csc(C)n3)CC2)nc(C)n1`, the NF-kB reporter amounted to 1.11 ± 0.095.

With `O=C1C(Cl)=C(N2CCCCC2)C(=O)N1c1ccc(Cl)c(Cl)c1`, the NF-kB reporter was determined as 1.07 ± 0.084.

In the case of `CN(C)CCC(c1ccccc1)c1ccccn1.O=C(O)/C=C\C(=O)O` (configuration not stated), the NF-kB reporter was found to be 0.227 ± 0.018.

Consider `CS(=O)(=O)N(CC(=O)NC1CC1)c1cccc2ccccc12`, for which the NF-kB reporter was 1.01 ± 0.12.

With `Cc1ccc(-c2cc(NC(=O)c3ccc([N+](=O)[O-])cc3)[nH]n2)cc1`, the NF-kB reporter came out at 1.04 ± 0.059.

`Cn1nc(CNS(=O)(=O)c2cccc(C(F)(F)F)c2)c2c1CCOC2`: the NF-kB reporter amounted to 1.08 ± 0.061.

As to `CC(C)NCC(O)COc1cccc2ccccc12.Cl` (configuration not stated), the NF-kB reporter turned out to be 1.05 ± 0.13.

Regarding `CCOC(=O)C1=C(C)N(c2ccc(OC)cc2)C(=O)C1=Cc1ccc(C(=O)O)cc1`, the NF-kB reporter stood at 1.12 ± 0.087.

Regarding `Oc1ccc(N=Cc2ccccc2O)cc1`, the NF-kB reporter stood at 1.24 ± 0.086.

Turning to `CC(=O)N1CC(C(=O)Nc2ccc(Br)c(C)c2)C1`, the NF-kB reporter was found to be 0.996 ± 0.082.

Turning to `CCOc1cc([C@@H](CS(C)(=O)=O)N2C(=O)c3cccc(NC(C)=O)c3C2=O)ccc1OC`, the NF-kB reporter turned out to be 0.969 ± 0.058.

Regarding `Cc1cn2nc(C(=O)Nc3ccccc3N3CCN(C)CC3)cc2c(=O)[nH]1`, the NF-kB reporter amounted to 1.08 ± 0.11.

Turning to `O=c1ncnc2[nH][nH]cc1-2`, the NF-kB reporter came out at 0.865 ± 0.043.

Consider `COC(=O)C1=CN(CC2CCCO2)C=C(C(=O)OC)C1c1ccsc1` (configuration not stated), for which the NF-kB reporter was found to be 0.845 ± 0.057.

Turning to `CCOc1ccccc1OCCCCOc1cccc(C)c1C`, the NF-kB reporter stood at 1.03 ± 0.11.

Turning to `Cc1cccc(-c2cc3nc(C)c(Cl)c(O)n3n2)c1`, the NF-kB reporter turned out to be 1.04 ± 0.091.

As for `O=C(NNC(=O)c1sc2cc(F)ccc2c1Cl)Nc1ccc(Cl)cc1`, the NF-kB reporter was 0.995 ± 0.086.

For the compound `Cc1cn([C@H]2C=C[C@@H](CO)O2)c(=O)[nH]c1=O` [Prestw-1279], the NF-kB reporter is 1.05 ± 0.13.

For `CCCCC1(C)OC(=O)C(=Cc2ccc(OC)c([N+](=O)[O-])c2)C(=O)O1` (configuration not stated), the NF-kB reporter stood at 1.07 ± 0.11.

Take `CC1(C)CCCC2(C)C1CCC1(C)OC(=O)CC12` (configuration not stated): the NF-kB reporter is 0.669 ± 0.11.

Consider `Cn1cc(CC(=O)NC2CCN(c3cc(C(F)(F)F)ncn3)CC2)c2ccccc21`, for which the NF-kB reporter was 1.24 ± 0.1.

As to `COCCN1C(=O)CN(C2CCN(Cc3cc(OC)cc(OC)c3)CC2)C1=O`, the NF-kB reporter stood at 1.14 ± 0.11.

Regarding `CC(C)Cn1cc(Cl)c(=O)n(CC(C)C)c1=O`, the NF-kB reporter stood at 1 ± 0.11.

Regarding `Br.CCCc1cc(-c2nc(-c3ccc(C)cc3)cs2)ccn1`, the NF-kB reporter was 1.24 ± 0.12.

In the case of `CCCCCn1c(=O)[nH]c2cc(C(=O)N3CCN(C(=O)OCC)CC3)ccc2c1=O`, the NF-kB reporter was 1.09 ± 0.068.

With `COc1ccc(NC(=O)Cc2cn(Cc3ccccc3)c3ccccc23)cc1OC`, the NF-kB reporter was 1.2 ± 0.096.

Regarding `O=C(NN=Cc1sc2ccccc2c1Cl)c1ccncc1`, the NF-kB reporter is 1.02 ± 0.091.

Turning to `CS(=O)(=O)N(CC(=O)NCC1CCCO1)c1ccc(Cl)c(C(F)(F)F)c1` (configuration not stated), the NF-kB reporter stood at 0.821 ± 0.039.

Turning to `COC(=O)C1C(c2ccccc2)C(C(=O)Oc2ccc(C(C)=O)cc2)C1c1ccccc1` (configuration not stated), the NF-kB reporter came out at 0.939 ± 0.046.

Regarding `CCN(CC)Cc1ccc(Nc2ccnc3cc(Cl)ccc23)cc1O.Cl.Cl`, the NF-kB reporter is 0.874 ± 0.065.

For the compound `CS(=O)(=O)N1CC(C(=O)N2CCN(c3cccc(Cl)c3Cl)CC2)C1`, the NF-kB reporter was found to be 1.08 ± 0.12.
